Key:
[1] = target: Death-associated protein kinase 1 (Homo sapiens) (UniProt P53355); conditions: at 1 µM;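 note: each value is a mean inhibition figure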
[2] = target: T1, Serine/threonine-protein kinase DCLK2 (Homo sapiens) (UniProt Q8N568); conditions: at 0.1 µM
T1 sequence (whole entry): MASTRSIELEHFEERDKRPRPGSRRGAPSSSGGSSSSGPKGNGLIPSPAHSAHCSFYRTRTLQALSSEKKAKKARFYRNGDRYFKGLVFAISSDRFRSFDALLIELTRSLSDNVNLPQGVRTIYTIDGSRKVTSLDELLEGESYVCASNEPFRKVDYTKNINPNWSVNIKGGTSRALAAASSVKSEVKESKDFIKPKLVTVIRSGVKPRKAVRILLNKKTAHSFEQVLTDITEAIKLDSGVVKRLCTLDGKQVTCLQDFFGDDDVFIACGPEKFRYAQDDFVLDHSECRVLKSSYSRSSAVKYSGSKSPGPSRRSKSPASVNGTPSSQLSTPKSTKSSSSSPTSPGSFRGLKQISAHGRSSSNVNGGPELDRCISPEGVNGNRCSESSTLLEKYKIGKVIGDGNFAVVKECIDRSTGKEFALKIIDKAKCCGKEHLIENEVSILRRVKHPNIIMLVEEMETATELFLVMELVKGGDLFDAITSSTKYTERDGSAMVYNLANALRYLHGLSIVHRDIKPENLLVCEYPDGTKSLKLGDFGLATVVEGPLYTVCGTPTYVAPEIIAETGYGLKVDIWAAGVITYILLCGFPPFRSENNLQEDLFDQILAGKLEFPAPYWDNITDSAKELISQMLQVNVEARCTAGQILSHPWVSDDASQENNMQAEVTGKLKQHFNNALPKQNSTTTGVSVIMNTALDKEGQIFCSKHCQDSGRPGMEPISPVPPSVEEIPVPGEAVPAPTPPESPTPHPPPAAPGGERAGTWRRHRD

[3] = target: T1, Serine/threonine-protein kinase DCLK2 (Homo sapiens); conditions: at 1 µM
[4] = target: MAP kinase-activated protein kinase 2 (Homo sapiens) (UniProt P49137); conditions: at 0.1 µM
[5] = target: MAP kinase-activated protein kinase 2 (Homo sapiens) (UniProt P49137); conditions: at 1 µM
[6] = target: MAP kinase-activated protein kinase 3 (Homo sapiens) (UniProt Q16644); conditions: at 0.1 µM
Sequence of MAP kinase-activated protein kinase 3 (Homo sapiens) (Q16644 whole entry, looked up): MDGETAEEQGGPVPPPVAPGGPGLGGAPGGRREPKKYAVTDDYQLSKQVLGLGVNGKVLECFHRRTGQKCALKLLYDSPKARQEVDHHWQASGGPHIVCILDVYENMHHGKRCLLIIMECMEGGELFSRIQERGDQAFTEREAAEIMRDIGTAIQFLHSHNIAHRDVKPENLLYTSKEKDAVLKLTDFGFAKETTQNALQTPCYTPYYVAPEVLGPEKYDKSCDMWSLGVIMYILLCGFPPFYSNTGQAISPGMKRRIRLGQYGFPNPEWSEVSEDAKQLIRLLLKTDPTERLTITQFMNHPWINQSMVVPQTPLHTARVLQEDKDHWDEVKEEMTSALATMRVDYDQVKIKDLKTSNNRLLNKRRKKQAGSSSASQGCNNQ

[7] = target: MAP kinase-activated protein kinase 3 (Homo sapiens) (UniProt Q16644); conditions: at 1 µM
[8] = target: Serine/threonine-protein kinase MARK1 (Homo sapiens) (UniProt Q9P0L2); conditions: at 0.1 µM
Sequence of Serine/threonine-protein kinase MARK1 (Homo sapiens) (Q9P0L2 whole entry, looked up): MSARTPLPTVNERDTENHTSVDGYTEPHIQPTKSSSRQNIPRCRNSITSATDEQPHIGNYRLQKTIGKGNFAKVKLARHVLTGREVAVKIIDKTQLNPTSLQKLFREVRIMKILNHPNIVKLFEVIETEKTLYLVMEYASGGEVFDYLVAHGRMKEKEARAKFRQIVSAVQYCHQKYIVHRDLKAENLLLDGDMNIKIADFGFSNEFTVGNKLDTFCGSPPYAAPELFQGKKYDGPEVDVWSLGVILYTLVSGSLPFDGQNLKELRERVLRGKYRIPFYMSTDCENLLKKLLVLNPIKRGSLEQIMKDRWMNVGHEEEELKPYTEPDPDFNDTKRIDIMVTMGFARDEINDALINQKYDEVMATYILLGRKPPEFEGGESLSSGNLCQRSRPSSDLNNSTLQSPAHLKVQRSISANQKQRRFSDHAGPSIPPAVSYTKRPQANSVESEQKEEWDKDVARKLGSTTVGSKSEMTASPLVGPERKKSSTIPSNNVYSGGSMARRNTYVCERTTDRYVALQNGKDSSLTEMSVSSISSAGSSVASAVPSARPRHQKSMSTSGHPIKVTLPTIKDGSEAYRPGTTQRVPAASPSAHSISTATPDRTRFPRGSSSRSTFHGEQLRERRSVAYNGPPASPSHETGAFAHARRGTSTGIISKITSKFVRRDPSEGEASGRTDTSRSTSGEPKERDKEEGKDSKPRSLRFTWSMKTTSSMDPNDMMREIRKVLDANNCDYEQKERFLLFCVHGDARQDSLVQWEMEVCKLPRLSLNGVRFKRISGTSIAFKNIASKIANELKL

[9] = target: Serine/threonine-protein kinase MARK1 (Homo sapiens) (UniProt Q9P0L2); conditions: at 1 µM
[10] = target: MAP/microtubule affinity-regulating kinase 3 (Homo sapiens) (UniProt P27448); conditions: at 0.1 µM
Sequence of MAP/microtubule affinity-regulating kinase 3 (Homo sapiens) (P27448 whole entry, looked up): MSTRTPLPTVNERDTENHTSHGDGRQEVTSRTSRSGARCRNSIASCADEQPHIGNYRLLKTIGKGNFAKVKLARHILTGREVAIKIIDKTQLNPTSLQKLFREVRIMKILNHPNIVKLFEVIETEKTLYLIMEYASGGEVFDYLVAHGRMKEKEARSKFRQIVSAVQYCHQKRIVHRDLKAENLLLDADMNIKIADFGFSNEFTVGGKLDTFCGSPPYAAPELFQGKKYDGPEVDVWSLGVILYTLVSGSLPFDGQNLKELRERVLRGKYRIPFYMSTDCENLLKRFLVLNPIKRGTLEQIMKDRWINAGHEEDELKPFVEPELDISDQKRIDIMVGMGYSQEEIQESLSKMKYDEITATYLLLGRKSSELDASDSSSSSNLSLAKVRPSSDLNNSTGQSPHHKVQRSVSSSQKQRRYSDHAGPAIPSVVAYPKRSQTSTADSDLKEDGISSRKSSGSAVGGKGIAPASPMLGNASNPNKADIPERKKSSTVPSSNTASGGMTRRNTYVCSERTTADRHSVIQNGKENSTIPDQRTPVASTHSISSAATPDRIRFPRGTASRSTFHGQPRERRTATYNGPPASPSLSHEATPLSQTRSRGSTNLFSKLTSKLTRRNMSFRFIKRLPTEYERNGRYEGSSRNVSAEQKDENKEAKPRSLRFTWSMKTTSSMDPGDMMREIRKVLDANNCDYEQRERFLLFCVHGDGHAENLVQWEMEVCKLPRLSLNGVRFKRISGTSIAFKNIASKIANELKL

[11] = target: MAP/microtubule affinity-regulating kinase 3 (Homo sapiens) (UniProt P27448); conditions: at 1 µM
[12] = target: T2, MAP/microtubule affinity-regulating kinase 4 (Homo sapiens) (UniProt Q96L34); conditions: at 0.1 µM
T2 sequence (whole entry): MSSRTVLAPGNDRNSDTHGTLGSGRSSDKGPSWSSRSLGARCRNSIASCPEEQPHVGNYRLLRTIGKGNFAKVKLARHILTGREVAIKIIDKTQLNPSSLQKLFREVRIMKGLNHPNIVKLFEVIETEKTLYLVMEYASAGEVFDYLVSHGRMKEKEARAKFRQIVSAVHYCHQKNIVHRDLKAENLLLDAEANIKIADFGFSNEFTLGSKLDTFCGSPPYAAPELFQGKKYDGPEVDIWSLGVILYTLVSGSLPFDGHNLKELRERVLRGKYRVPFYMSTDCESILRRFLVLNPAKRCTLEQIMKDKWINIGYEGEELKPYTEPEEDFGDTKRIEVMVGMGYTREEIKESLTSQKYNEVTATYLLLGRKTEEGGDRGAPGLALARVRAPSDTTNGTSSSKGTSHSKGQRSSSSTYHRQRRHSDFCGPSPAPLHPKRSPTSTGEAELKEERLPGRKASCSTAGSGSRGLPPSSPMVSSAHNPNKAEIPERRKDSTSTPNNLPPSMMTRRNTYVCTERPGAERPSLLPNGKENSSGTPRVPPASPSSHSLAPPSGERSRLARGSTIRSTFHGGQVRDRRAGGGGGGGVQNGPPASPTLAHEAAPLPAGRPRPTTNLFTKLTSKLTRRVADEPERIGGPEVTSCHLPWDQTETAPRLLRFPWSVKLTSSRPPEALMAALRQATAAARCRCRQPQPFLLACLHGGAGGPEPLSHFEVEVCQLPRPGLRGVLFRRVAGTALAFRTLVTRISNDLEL

[13] = target: T2, MAP/microtubule affinity-regulating kinase 4 (Homo sapiens); conditions: at 1 µM
[14] = target: Maternal embryonic leucine zipper kinase (Homo sapiens) (UniProt Q14680); conditions: at 0.1 µM
[15] = target: Maternal embryonic leucine zipper kinase (Homo sapiens) (UniProt Q14680); conditions: at 1 µM
[16] = target: MAP kinase-interacting serine/threonine-protein kinase 1 (Homo sapiens) (UniProt Q9BUB5); conditions: at 0.1 µM
Sequence of MAP kinase-interacting serine/threonine-protein kinase 1 (Homo sapiens) (Q9BUB5 whole entry, looked up): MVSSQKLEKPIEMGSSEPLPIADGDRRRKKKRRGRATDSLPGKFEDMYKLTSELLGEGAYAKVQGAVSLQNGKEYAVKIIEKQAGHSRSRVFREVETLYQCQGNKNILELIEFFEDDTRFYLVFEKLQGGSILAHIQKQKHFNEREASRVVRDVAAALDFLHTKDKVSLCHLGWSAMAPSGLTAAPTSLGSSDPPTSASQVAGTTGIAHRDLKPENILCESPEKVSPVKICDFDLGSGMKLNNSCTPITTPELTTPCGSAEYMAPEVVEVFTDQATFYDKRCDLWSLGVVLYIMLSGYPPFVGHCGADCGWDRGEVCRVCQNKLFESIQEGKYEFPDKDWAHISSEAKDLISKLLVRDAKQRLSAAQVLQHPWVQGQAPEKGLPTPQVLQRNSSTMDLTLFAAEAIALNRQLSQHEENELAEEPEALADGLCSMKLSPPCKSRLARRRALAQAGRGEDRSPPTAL

[17] = target: MAP kinase-interacting serine/threonine-protein kinase 1 (Homo sapiens) (UniProt Q9BUB5); conditions: at 1 µM
[18] = target: MAP kinase-interacting serine/threonine-protein kinase 2 (Homo sapiens) (UniProt Q9HBH9); conditions: at 0.1 µM
Sequence of MAP kinase-interacting serine/threonine-protein kinase 2 (Homo sapiens) (Q9HBH9 whole entry, looked up): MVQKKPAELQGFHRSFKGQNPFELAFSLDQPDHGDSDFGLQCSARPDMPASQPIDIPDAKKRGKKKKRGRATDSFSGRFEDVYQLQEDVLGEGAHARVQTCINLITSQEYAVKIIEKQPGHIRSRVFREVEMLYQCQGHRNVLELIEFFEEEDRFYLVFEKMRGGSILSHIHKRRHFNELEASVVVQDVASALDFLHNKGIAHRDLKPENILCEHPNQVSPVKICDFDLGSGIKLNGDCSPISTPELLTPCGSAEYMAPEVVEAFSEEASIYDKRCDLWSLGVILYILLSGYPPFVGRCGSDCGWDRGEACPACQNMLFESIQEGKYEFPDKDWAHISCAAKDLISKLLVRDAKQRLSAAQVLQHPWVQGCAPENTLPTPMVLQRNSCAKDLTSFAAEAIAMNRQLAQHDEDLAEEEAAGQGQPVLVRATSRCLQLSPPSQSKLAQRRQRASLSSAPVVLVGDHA

[19] = target: MAP kinase-interacting serine/threonine-protein kinase 2 (Homo sapiens) (UniProt Q9HBH9); conditions: at 1 µM
[20] = target: Serine/threonine-protein kinase MARK2 (Homo sapiens) (UniProt Q7KZI7); conditions: at 0.1 µM;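 note: mean percent inhibition of PAR-1Balpha kinase activity, reported from the GSK PKIS screen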
Sequence of Serine/threonine-protein kinase MARK2 (Homo sapiens) (Q7KZI7 whole entry): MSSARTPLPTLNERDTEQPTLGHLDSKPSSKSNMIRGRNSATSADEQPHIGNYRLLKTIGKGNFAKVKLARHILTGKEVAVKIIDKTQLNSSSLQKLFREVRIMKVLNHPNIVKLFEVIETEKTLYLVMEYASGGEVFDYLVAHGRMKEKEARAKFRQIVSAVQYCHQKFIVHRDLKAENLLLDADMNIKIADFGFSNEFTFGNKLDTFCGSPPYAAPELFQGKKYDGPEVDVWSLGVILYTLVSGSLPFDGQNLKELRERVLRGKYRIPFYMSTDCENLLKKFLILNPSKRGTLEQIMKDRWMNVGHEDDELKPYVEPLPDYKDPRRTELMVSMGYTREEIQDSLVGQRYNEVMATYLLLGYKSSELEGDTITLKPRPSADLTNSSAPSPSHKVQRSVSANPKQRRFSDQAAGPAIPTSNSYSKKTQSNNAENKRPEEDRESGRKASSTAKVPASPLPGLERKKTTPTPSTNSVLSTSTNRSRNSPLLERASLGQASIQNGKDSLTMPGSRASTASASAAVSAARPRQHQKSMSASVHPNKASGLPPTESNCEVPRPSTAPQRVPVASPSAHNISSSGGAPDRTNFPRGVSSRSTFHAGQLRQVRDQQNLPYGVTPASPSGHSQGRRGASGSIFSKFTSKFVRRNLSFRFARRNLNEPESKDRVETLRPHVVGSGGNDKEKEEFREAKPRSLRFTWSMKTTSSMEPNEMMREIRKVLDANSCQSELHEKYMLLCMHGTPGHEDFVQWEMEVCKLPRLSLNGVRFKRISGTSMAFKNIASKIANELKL

Sequence of Death-associated protein kinase 1 (Homo sapiens) (P53355 whole entry, looked up): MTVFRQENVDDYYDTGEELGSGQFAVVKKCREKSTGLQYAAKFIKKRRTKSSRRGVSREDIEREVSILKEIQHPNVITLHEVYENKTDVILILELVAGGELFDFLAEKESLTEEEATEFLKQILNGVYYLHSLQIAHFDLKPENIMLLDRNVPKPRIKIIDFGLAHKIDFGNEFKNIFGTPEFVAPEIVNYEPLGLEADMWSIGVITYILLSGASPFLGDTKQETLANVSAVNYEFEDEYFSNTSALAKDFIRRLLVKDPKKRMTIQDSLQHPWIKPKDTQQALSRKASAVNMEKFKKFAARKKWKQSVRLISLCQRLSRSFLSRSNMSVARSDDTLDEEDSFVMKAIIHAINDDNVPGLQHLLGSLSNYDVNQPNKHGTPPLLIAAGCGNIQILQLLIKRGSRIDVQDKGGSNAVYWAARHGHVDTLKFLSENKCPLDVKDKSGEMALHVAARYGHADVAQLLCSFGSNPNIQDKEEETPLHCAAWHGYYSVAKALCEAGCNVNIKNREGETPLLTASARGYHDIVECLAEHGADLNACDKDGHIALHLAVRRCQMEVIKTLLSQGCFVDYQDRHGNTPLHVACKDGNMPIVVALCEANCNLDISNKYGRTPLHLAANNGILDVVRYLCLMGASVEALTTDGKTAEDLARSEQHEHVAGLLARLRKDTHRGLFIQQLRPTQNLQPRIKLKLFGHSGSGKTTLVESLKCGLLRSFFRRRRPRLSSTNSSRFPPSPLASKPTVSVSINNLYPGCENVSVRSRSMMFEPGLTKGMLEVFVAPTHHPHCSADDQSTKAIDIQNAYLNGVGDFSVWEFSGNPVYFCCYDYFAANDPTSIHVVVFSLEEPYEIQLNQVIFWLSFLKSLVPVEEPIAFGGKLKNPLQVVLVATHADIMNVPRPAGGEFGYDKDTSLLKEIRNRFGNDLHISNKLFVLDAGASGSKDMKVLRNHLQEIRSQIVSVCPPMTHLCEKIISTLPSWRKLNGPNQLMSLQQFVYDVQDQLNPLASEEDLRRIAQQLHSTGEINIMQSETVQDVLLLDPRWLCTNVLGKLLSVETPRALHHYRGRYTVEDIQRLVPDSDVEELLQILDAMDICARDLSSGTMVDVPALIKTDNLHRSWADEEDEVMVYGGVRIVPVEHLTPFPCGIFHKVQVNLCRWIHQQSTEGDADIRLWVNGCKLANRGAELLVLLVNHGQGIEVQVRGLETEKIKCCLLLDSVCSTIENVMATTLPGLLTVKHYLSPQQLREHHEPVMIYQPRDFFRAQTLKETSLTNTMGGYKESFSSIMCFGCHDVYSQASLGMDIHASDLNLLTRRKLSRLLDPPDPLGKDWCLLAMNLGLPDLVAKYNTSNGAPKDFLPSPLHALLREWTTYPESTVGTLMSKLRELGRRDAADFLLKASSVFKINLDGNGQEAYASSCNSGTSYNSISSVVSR

SMILES	inhibition [1] [%]	inhibition [2] [%]	inhibition [3] [%]	inhibition [4] [%]	inhibition [5] [%]	inhibition [6] [%]	inhibition [7] [%]	inhibition [8] [%]	inhibition [9] [%]	inhibition [10] [%]	inhibition [11] [%]	inhibition [12] [%]	inhibition [13] [%]	inhibition [14] [%]	inhibition [15] [%]	inhibition [16] [%]	inhibition [17] [%]	inhibition [18] [%]	inhibition [19] [%]	inhibition [20] [%]
CCn1cc(-c2ccnc3[nH]ccc23)c(-c2cccc(NC(=O)Nc3ccc(OCc4ccccc4)cc3)c2)n1	1.12	-1.87	-0.63	-0.39	-0.71	0.57	1.13	0.74	3.68	1.29	2.97	1.33	2.66	-3.14	-3.15	0.36	1.39	-1.1	-0.1	-0.11
CS(=O)(=O)CCNCc1ccc(-c2ccc3ncnc(Nc4ccc(OCc5ccccc5)c(C(F)(F)F)c4)c3c2)o1	10.9	7.37	2.23	4.99	3.73	8.97	10.7	2.72	4.11	3.87	4.16	2.86	3.74	2.98	2.19	2.1	3.92	-0.02	4.64	0.21
c1ccc(-c2nc3n(c2-c2ccc4c(c2)OCO4)CCC3)nc1	1.91	0.33	2.8	1.38	1.27	3.55	3.33	1.87	4.07	2.01	4.15	1.03	2.7	2.58	4.77	1.71	3.75	0.98	-0.19	2.71
COc1cc(/C=N/Nc2ncnc3[nH]ncc23)ccc1O	4.2	1.49	1.35	2.01	2.3	2.87	4	7.13	35.7	7.13	30.6	1.99	15.4	15.3	75.5	4.69	22.6	3.33	25.7	4.08
CN(C)CCOc1ccc(-c2nc(-c3ccncc3)c(-c3ccc4c(c3)CC/C4=N\O)[nH]2)cc1	5.09	0.7	1.55	1.68	2.27	2.57	4.19	2.54	3.97	2.63	4.44	0.44	2.12	1.61	3.61	1.3	7.41	1.42	5.3	1.34
COc1ccc(CNC(=O)c2ccc(-c3cc(-c4nnc(C)o4)ccc3C)cc2)cc1	10.2	1.92	2.89	4.31	5.53	14.5	29.3	1.53	2.91	1.55	0.99	2.25	1.91	0.76	1.99	4.23	9.25	4.37	8.59	1.99
Nc1nc(-c2ccc(F)cc2)c(-c2ccc3ncccc3n2)s1	4.25	1.89	1.19	2.16	1.53	11.3	24.6	4.82	7.14	3.4	3.12	2.07	2.43	4.85	22.3	4.39	8.56	1.91	5.26	0.92
Nc1nc(-c2cccc(Cl)c2)c(-c2ccc3ncccc3n2)s1	15.4	1.69	1.16	4.89	6.05	13.6	23.9	5.51	4.17	2.28	6.68	1.87	-0.31	4.19	11.3	3.39	9.69	2.72	7.56	1.01
Cc1ccc(O)cc1Nc1ccnc2cc(-c3ccccn3)ccc12	5.29	1.56	2.1	1.91	1.68	7.63	19.4	4.13	6.28	4.39	10.8	2.1	3.98	1.72	3.79	3.8	6.21	1.72	4.94	0.54
COc1ccc2[nH]c3c4[nH]c5ccc(OC)cc5c4c4c(c3c2c1)C(=O)NC4=O	24.8	1.24	2.81	2.61	5.29	5.01	6.04	7.99	38.8	3.92	33.5	3.93	15.9	22.3	77.6	6.39	11.5	8.34	18.1	1.57
COc1cc2ncn(-c3cc(OCc4ccccc4C(F)(F)F)c(C(=O)N(C)C)s3)c2cc1OC	-1.63	-2.64	3.14	-0.07	-0.4	-1.65	0.87	0.44	1.45	0.15	3.36	-0.78	0.92	2.15	1.97	0.52	3.31	-0.13	2.71	-2.4
Cc1ccc2c(-c3ccnc(Nc4ccccc4)n3)c(-c3ccc(F)cc3)nn2n1	5.85	1.21	1.97	1.27	1.49	32.5	36	2.17	2.96	3.81	0.65	1.31	1.67	1.41	5.51	0.98	1.88	0.04	0.75	0.87
Cc1cccc2c1NC(=O)/C2=N\Nc1ccc(S(N)(=O)=O)cc1	4.75	0.74	2.14	1.37	1.1	2.44	2.04	1.81	3.2	2.64	2.38	1.25	2.15	3.77	2.1	1.62	2.53	0.84	1.26	0.47
CCn1c(-c2nonc2N)nc2ccccc21	7.32	-0.38	-3.76	0.79	1.12	3.15	1.52	2.03	3.52	3.42	22.2	1.04	2.84	1.29	7.45	1.93	8.64	0.78	14.7	-0.05
CN1CCC(n2cnc(-c3ccc(F)cc3)c2-c2ccnc(Nc3ccccc3)n2)CC1	2.54	0.09	-4.09	1	0.41	34.8	36.9	1.99	4.86	3.17	2.89	0.39	0.51	1.63	3.22	1.8	11.4	1.79	4.18	0.89
NS(=O)(=O)c1ccc(Nc2ncc(-c3ccccc3)o2)cc1	4.56	1.31	1.65	1.62	1.99	2.89	2.39	3.62	12.9	4.38	12.2	2.7	10.9	1.52	0.94	4.26	21.3	3.92	18.9	2.35
CCN1CCC(CC(=O)Nc2n[nH]c3nnc(-c4cccc(F)c4F)cc23)CC1	3.28	-0.85	1.18	1.15	0.52	1.74	0.62	1.89	2.48	2.14	2.57	2.32	2.11	3.71	2.39	1.66	2.05	1.98	2.98	-2.03
CC(C)COC(=O)c1ccc2c(c1)/C(=C/Nc1ccc(S(N)(=O)=O)cc1)C(=O)N2	3.08	-2.21	10.2	-0.97	-1.28	-2.74	-2.61	42.7	87.1	33.3	88.7	24.6	77.5	50.1	93.2	-1.01	6.56	1.73	13.9	25.9
COc1ccc(-c2oc3ncnc(N)c3c2-c2ccc(NC(=O)Nc3cc(C(F)(F)F)ccc3F)cc2)cc1	4.78	1.65	6.21	2.26	2.83	4.08	16.3	3.02	6.8	0.75	5.58	1.52	5.32	4.39	-9.28	9.84	46.6	9.42	56.3	0.01
Fc1ccc(-c2nn3ncccc3c2-c2ccnc(Nc3ccc4c(c3)OCCO4)n2)cc1	2.12	1.43	-0.42	1.56	1.39	34.4	37.8	1.97	3.47	4.24	-0.42	2.21	2.65	3.62	9.58	3.01	4.06	0.58	-0.01	-1.3
COc1ccc(-c2nn3ncccc3c2-c2ccnc(Nc3ccc4c(c3)OCCO4)n2)cc1	2.06	-1.54	-0.74	0.19	0.03	30.9	37	0.34	2.66	3	1.83	1.34	0.93	-1.54	2.58	0.71	0.14	-0.13	1.25	-1.35
Clc1ccc(-c2nn3ncccc3c2-c2ccnc(Nc3ccccc3)n2)cc1	-0.24	1.9	6.65	0.42	-0.09	22.4	32.1	1.31	0.37	-2.23	8.43	0.1	1.26	2.47	1.1	0.8	3.07	0.53	1.38	0.74
CCN(CC)S(=O)(=O)c1ccc(OC)c(Nc2ncc(-c3ccccc3)o2)c1	4.29	2.03	3.38	2.65	1.48	1.95	-0.47	1.44	2.58	-0.45	18.7	-1.02	0.8	-0.34	7.01	1.28	5.6	1.51	2.53	0.71
COc1cc2c(cc1Nc1nc(Nc3ccsc3C(N)=O)c3cc[nH]c3n1)N(C(=O)CN(C)C)CCC2(C)C	5.25	1.46	5.94	-0.48	-0.86	-0.72	-0.02	6.98	11.9	5.88	7.59	4.25	6.44	6.08	14.8	3.09	6.26	1.36	3.03	1.24
